“And” between values parts separate entries of the source, which are not always exact repeats. Equal values may be shown once. The source made the active and inactive calls. Rule for the calls: active = hit-call score of the fitted dose curve at least 0.9, where 1 is the maximum; inactive = score below 0.9.

From PubChem BioAssay (EPA / NIEHS) come the findings set out here.

Chain of E-selectin (Homo sapiens) (P16581 whole entry, looked up): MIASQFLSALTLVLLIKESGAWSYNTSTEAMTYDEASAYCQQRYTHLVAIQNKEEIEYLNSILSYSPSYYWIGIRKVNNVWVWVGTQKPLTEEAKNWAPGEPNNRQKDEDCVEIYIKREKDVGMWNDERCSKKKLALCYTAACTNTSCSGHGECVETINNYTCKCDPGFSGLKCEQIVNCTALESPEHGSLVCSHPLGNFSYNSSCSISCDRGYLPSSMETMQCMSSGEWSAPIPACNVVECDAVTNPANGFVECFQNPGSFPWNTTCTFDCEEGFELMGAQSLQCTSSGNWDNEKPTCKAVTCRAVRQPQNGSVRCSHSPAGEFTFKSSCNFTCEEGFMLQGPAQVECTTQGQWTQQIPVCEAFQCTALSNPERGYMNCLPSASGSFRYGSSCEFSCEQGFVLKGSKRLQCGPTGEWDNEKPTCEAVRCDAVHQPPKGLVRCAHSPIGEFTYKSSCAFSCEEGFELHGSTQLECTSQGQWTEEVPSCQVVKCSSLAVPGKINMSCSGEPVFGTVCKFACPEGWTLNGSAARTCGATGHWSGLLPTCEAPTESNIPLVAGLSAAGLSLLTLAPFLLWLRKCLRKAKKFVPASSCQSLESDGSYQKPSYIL

Read-out in this experiment: E-selectin (Homo sapiens) (UniProt P16581)
The experiment in a line: BSK_3C_Eselectin: BioMAP Diversity Plus: 3C Assay for Eselectin Biomarker Activity (AID 2283015). The conditions noted are these: primary human endothelial cells (HUVEC); actives raise or lower the signal. The protocol: BSK_3C is a cell-based, multiplexed-readout assay that uses umbilical vein endothelium, a human vascular primary cell, with measurements taken at 24 hours after chemical dosing in a 96-well plate.BSK_3C_Eselectin is an assay component measured in the BSK_3C assay. It measures E-selectin antibody related to regulation of gene expression using ELISA technology.Data from the assay component BSK_3C_Eselectin was analyzed into 1 assay endpoint. This assay endpoint, BSK_3C_Eselectin, was analyzed with bidirectional fitting relative to DMSO as the negative control and baseline of activity. Using a type of binding reporter, gain or loss-of-signal activity can be used to understand changes in the signaling as they relate to the gene SELE. Furthermore, this assay endpoint can be referred to as a primary readout, because this assay has produced multiple assay endpoints where this one serves a signaling function. To generalize the intended target to other relatable targets, this assay endpoint is annotated to the cell adhesion molecules intended target family, where the subfamily is selectins.
The levels of cell surface (or secreted, indicated by the prefix "s") biomarker endpoints were measured by ELISA. Overt cytotoxicity to cells in confluent adherent cultures (all systems other than the BT system) was assessed by measuring total protein levels using sulforhodamine B (SRB) staining in parallel cultures at the time of biomarker measurements, indicated as SRB endpoints. For proliferation assays for adherent cell types, individual cell types are cultured at sub-confluence and relative cell numbers quantified by SRB staining at time points optimized for each system (48 h: 3C and CASM3C systems; 72 h: BT and HDF3CGF systems; 96 h: SAg system). SRB was performed by staining cells with 0.1% SRB after fixation with 10% TCA and reading wells at 560 nm.Viability and proliferation of PBMC (T cells) was quantified by Alamar Blue reduction for the SAg and BT systems. For PBMC viability (referred to as PBMC Cytotoxicity within the assay endpoint names), cells were plated (75,000/well in a 96-well plate) and then chemical samples added for 1 h before addition of activators, SEB and TSST-1 (20 ng/mL final concentration each). Cells were incubated for 90 h. Then, Alamar Blue (20 uL/well) (Invitrogen, Cat DAL1100) was added for 6 h, and the plates were read with a fluorescence microplate reader at 546/580 nm (excitation/emission). For PBMC proliferation, cells were plated and activated as above but incubated for only 16 h prior to addition of Alamar Blue. Plates were read after 6 h.
As to `O=C(O)C(F)(F)C(F)(F)C(F)(F)C(F)(F)C(F)(F)C(F)(F)C(F)(F)C(F)F`, the result was inactive. On to `CC(=O)OC(C)(C)C1CC=C(C)CC1` (stereo not given), for which the concentration at half-maximal activity (AC50) is 31 µM (active). Same read-out and setting: under `CCCCCCCC1CCCC1=O` (stereo not given) stands 31.3 µM (active). As for `CC(C)(CO)CO`, the result was inactive. `C#C[C@]1(O)CC[C@H]2[C@@H]3CCc4cc(O)ccc4[C@H]3CC[C@@]21C`: the AC50 is 5.36 µM (active). For the compound `CCC(=O)OCC=Cc1ccccc1`, the outcome was inactive. Still for that read-out and setting: under `CC(C)Cc1ccc(C(C)C(=O)O)cc1` (stereo not given) stands “inactive”. On to `C=CC(=O)OCC(CO)(COC(=O)C=C)COC(=O)C=C`, for which the half-maximal activity concentration (AC50) is 0.269 µM (active). In the case of `c1ccc(OCCOc2ccccc2)cc1`, the outcome was inactive.

With `CC=CC(=O)C1=C(C)C=CCC1(C)C`, the result was inactive.

Consider `C=C(C)C(=O)OCCC(F)(F)C(F)(F)C(F)(F)C(F)(F)C(F)(F)C(F)(F)C(F)(F)C(F)(F)F`, for which the outcome was inactive. Regarding `OCCN1CCOCC1`, the result was inactive. The same measure, in the same setting: next, `COc1ccccc1NC(=O)CC(C)=O`: “inactive”; `CC(=O)CCC=C(C)CCC=C(C)C`: “inactive”. As for `c1ccc(Sc2ccccc2)cc1`, the AC50 was 29.9 µM (active). The same measure, in the same setting: next, `OCC(F)(OC(F)(F)C(F)(OC(F)(F)C(F)(F)C(F)(F)F)C(F)(F)F)C(F)(F)F` (stereo not given): 3.09 µM (active) and 3.33 µM (active).

As for `C[C@]12CC[C@@H]3c4ccc(O)cc4CC[C@H]3[C@@H]1CC[C@@H]2O`, the AC50 was 4.87 µM (active). Still for that read-out and setting: next, `O=C(c1ccc(OCCN2CCCCC2)cc1)c1c(-c2ccc(O)cc2)sc2cc(O)ccc12`: 37.8 µM (active); `CCCCCCCCCCCCS`: 20 µM (active). For `CC(=O)OCC=C(C)CCC=C(C)CCC=C(C)C`, the result was inactive.

On to `O=S1(=O)CC(Cl)(Cl)C(Cl)(Cl)C1`, for which the AC50 was 0.611 µM (active).

Consider `CCCCN(CCO)CCO`, for which the outcome was inactive. For the compound `C=C1CC/C=C(\C)CC[C@@H]2[C@@H]1CC2(C)C`, the AC50 is 27.4 µM (active).

As for `CCCCOCCOCCO`, the outcome was inactive.

`CCCCCCCCCC(=O)OCC`: the AC50 is 15.2 µM (active). As to `CCCO[Si](OCCC)(OCCC)OCCC`, the outcome was inactive.

For `C=C(F)C(=O)OC(C(F)(F)F)C(F)(F)F`, the result was inactive.

Take `CC(C)(C)c1cccc(O)c1`: the result was inactive. On the same count and under the same terms, next, `COC(=O)c1ccc(C(=O)OC)cc1`: “inactive”; `CC1=CC(C)C(C=O)C(C)C1` (stereo not given) (tested in a mixture with another compound): “inactive”; `CC(C)CCCC(C)(C)O`: “inactive”. As to `CC1(C)[C@H](C=C(Cl)Cl)[C@H]1C(=O)OCc1cccc(Oc2ccccc2)c1`, the result was inactive. As for `O=C(O)C(F)(F)OC(F)(F)C(F)(F)OC(F)(F)C(F)(F)C(F)(F)C(F)(F)F`, the outcome was inactive. Same read-out and setting: next, `O=C1OC2(c3ccc(O)cc3Oc3cc(O)ccc32)c2ccccc21`: “inactive”. Regarding `c1ccc2c(c1)-c1ccc3ccc4cccc5cc-2c1c3c45`, the AC50 is 0.575 µM (active). As to `C=C(C)C(N)=O`, the result was inactive. As to `CCn1cc(C(=O)O)c(=O)c2ccc(C)nc21`, the outcome was inactive. Same read-out and setting: next, `O=S(=O)(O)C(F)(F)C(F)(F)OC(F)(F)C(F)(F)F`: “inactive”; `CCOC(=O)C=Cc1ccccc1`: “inactive”; `CC(=O)c1ccc(C)cc1`: “inactive”.

What is called AC50 is the concentration at which the activity in the assay is half-maximal.
